Inhibition data for 58 molecules are collected here from PubChem BioAssay AID743093 (The Scripps Research Institute Molecular Screening Center, 2013).

The whole screen tested about 150,000 compounds, of which about 100 (0.067%) were called active.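 The calls were made as follows: active = inhibition above the mean plus 3 SD of compounds within the control limits, set per campaign (cut at about 38% in these data); inactive = the rest.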 The list comes from a sample in which actives are over-represented; it also holds similar structures and randomly drawn compounds.

As a reminder, the inhibition is the relative decrease from the control value, in per cent.

This assay in a line: late stage P. falciparum gametocyte viability inhibitors, primary screen, ATP luminescence, HTS (AID 743093).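 Also: 0% = DMSO wells and 100% = medium only without gametocytes.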 The conditions noted are these: P. falciparum stage V gametocytes, 24 h, at 10.9 µM, stronger effect = higher value.
In the case of `COc1ccc(-c2cc3ncccc3cn2)cc1`, the inhibition was -25% (inactive). Turning to `O=[N+]([O-])c1ccc(NC(=S)N2CCN(c3ccccn3)CC2)cc1`, the inhibition is 3.29% (inactive). With `COC(=O)C1(CCSC)NC(c2ccc(OC)cc2OC)C2C(=O)N(c3cccc(C(C)=O)c3)C(=O)C21` (stereo not drawn) the figure was 15.8% (inactive); with `CCCNC(=O)CSc1nc(Cc2ccccc2)nc2ccccc12`, -0.29% (inactive); with `CCOc1cc(C)ccc1OCc1nnc(SCC(=O)Nc2cccc(C(=O)O)c2)n1-c1ccccc1`, 15.6% (inactive). Turning to `Cc1ccc(-c2ccnc3[nH]n(-c4ccccc4)c(=O)c23)cc1`, the inhibition was -20.9% (inactive).

In the case of `Cc1nc([N+](=O)[O-])cn1CC(=O)Nc1ccc(Cl)cc1`, the inhibition is 2.38% (inactive). With `CC1=CC(C)(C)NC(=S)N1NC(=O)c1ccccc1Cl`, the inhibition was -21.8% (inactive). On to `CSc1ccc(S(=O)(=O)N2CCC(C(=O)NCCc3ccccc3)CC2)cc1`, for which the inhibition was -3.09% (inactive).

For the molecule `CC(C)CC(CCc1ccccc1)OS(N)(=O)=O` (stereo not drawn), the inhibition is -58.7% (inactive).

`O=C(Cc1c(F)cccc1Cl)Nc1ncc([N+](=O)[O-])s1`: the inhibition was 39.5% (active). Regarding `COc1ccc(C(C#N)(CC(=O)O)c2cnccn2)cc1OC` (stereo not drawn), the inhibition was -25% (inactive). `CN(c1ccccn1)c1ncnc2[nH]ncc12`: the inhibition was 2.58% (inactive).

For `CCN1C(=S)N[C@@H](CCc2ccccc2)[C@H](C(=O)OC)[C@H]1C`, the inhibition was 12.5% (inactive). As to `CN1CCN(c2ccc(S(=O)(=O)N3CCOCC3)cc2NC(=O)CCc2ccccc2)CC1`, the inhibition is -2.86% (inactive). For `CCc1nc(N2CCN(C(C)=O)CC2)c2c3c(sc2n1)CCCC3` the value was -2.91% (inactive); for `Oc1c(Br)cc(/C=N/NC(=S)NCC2CCCO2)cc1Br` (stereo not drawn), -1.52% (inactive). For `O=C(CCl)N(Cc1cccc([N+](=O)[O-])c1)c1cccc(Cl)c1` the value was -7.41% (inactive); for `Cc1ccc(S(=O)(=O)Nc2nc(C)cc(N/N=C/c3ccc(O)cc3)n2)cc1`, 42.5% (active). For the molecule `COc1ccc(N(CC(=O)NCCSCc2cccc(Cl)c2)S(C)(=O)=O)cc1`, the inhibition is 1.88% (inactive). As for `O=C(Cc1c(F)cccc1Cl)Nc1ccc(-n2cnnn2)cc1`, the inhibition was 4.22% (inactive). As to `COc1ccc(CCNC(=O)C2CCCN2C(=O)Nc2ccccc2)cc1OC` (stereo not drawn), the inhibition is 11.4% (inactive). In the case of `COC(=O)c1ccc(COc2ccc(/C=N/NC(=O)C(=O)Nc3ccc(OC)cc3)cc2OC)o1`, the inhibition was 2.74% (inactive). For `O=C(CC(c1ccccc1)c1cc(Cl)ccc1O)NCCN1CCOCC1` (stereo not drawn), the inhibition is -8.49% (inactive). For the molecule `CCOC(=O)C1(Cc2ccccc2C)CCCN(S(C)(=O)=O)C1` (stereo not drawn), the inhibition is -3.76% (inactive). As to `CCOc1cc(/C=C2\C(=N)N3N=C(C)SC3=NC2=O)ccc1OCCOc1ccccc1`, the inhibition is -11.6% (inactive). Consider `CC(C)(C)OC(=O)C[C@H]1C/C=C\C[C@@H](CC(=O)N[C@H](CO)Cc2ccccc2)C(=O)NC[C@@H](c2ccccc2)OC1=O`, for which the inhibition was 20.4% (inactive). With `COc1cc2c(cc1OC)C(C(=O)Nc1cc(C)c(OC)c(C)c1)CC(=O)N2` (stereo not drawn) the figure was 5.54% (inactive).

`O=C(c1ccc(F)cc1)n1cc(C(=S)N2CCOCC2)c2ccccc21`: the inhibition was 0.53% (inactive). Consider `CCOCCn1[nH]c2ccccc2c1=O`, for which the inhibition is -10.4% (inactive). With `COc1ccc(C(C(=O)NC(C)(C)C)N(C(=O)Cn2nnc3ccccc32)c2ccc(C(C)=O)cc2)cc1O` (stereo not drawn) the figure was 8.85% (inactive). With `CCOC(=O)c1c(N)sc2c1CCCC2=O`, the inhibition is -6.75% (inactive). For `O=C(O)c1ccccc1NC(=O)c1ccccc1-c1ccccc1C(=O)O` the value was -11.4% (inactive); for `CCc1nnc(NS(=O)(=O)c2ccc(NC(=O)c3cccc(OC(F)(F)C(F)F)c3)cc2)s1`, -3.99% (inactive). For `Cc1ccc(S(=O)(=O)N2CCN(C)CC2)cc1`, the inhibition was -1.33% (inactive). Take `COc1ccc(C(=O)NC2=NCCS2)c(OC)c1`: the inhibition was -24.6% (inactive).

On to `COc1ccccc1C(=O)Nn1cnnc1`, for which the inhibition is -1.75% (inactive). Regarding `Cc1cccc(NC(=O)COC(=O)CCc2ccccc2)c1C`, the inhibition was -7.45% (inactive). In the case of `O=C(N[C@@H](Cc1ccccc1)C(=O)OCc1ccccc1)c1nc[nH]c1C(=O)N[C@@H](Cc1ccccc1)C(=O)OCc1ccccc1`, the inhibition is 0.44% (inactive). With `COc1ccc(NC(=O)C2C3CCC(O3)C2C(=O)O)cc1OC` (stereo not drawn), the inhibition is 7.46% (inactive).

On to `COc1ccc2ccn(C)c2c1`, for which the inhibition was 3.29% (inactive).

Turning to `O=C(O)c1ccccc1C(=O)Nc1nc(-c2ccccc2)cs1`, the inhibition was 3.62% (inactive). For `COC(=O)CN1C(=O)[C@H]2[C@@H](C3CC3)N3C(=O)CN(Cc4ccc(-c5ccccc5)cc4)C(=O)[C@@]3(Cc3ccccc3)[C@H]2C1=O` the value was -19.5% (inactive). Consider `COc1ccc(C(C)NC(=O)C2CCCC2)cc1` (stereo not drawn), for which the inhibition was 7.38% (inactive).

Turning to `COc1ccc(Cc2cc(-c3ccc(F)cc3)n[nH]c2=O)cc1`, the inhibition is -14.6% (inactive). With `O=C(CN1CCCCCC1)Nc1c(Cl)cc(Cl)cc1Cl`, the inhibition was -23.1% (inactive). For `COc1ccc(NC(=O)CS(=O)(=O)c2ccccc2)cc1` the value was 34.6% (inactive). With `CC(=O)c1ccc(NC(=O)C(C)N(C)CC(=O)Nc2ccccc2Cl)cc1` (stereo not drawn), the inhibition is -5.51% (inactive). Take `O=C(COc1ccccc1)N1CCN=C1SCc1cccc(F)c1`: the inhibition is 8.04% (inactive). For the molecule `CCOC(=O)c1c(C)[nH]c2c1-c1ccccc1C(=O)C2=O`, the inhibition was 50.2% (active). For `COc1cc(NC(=O)c2ccc(CNc3c(N4CCCC4)c(=O)c3=O)cc2)cc(OC)c1OC` the value was -11.3% (inactive). Regarding `COc1cc2c(cc1OC)C(c1ccccc1Br)NC(=O)C2` (stereo not drawn), the inhibition was 1.27% (inactive). Turning to `Cc1cc(F)ccc1NC(=O)C(C)n1c2ccccc2c2nc(=O)cc(C)n21` (stereo not drawn), the inhibition was -11.9% (inactive). On to `COc1ccccc1-c1oc2ccccc2c1C#CCCCCO`, for which the inhibition was 7.1% (inactive). For `Cc1noc(C)c1NC(=O)Nc1cccc2c1O[C@H](CN(C)S(=O)(=O)c1c(C)noc1C)[C@@H](C)CN([C@H](C)CO)C2=O`, the inhibition was -15.7% (inactive). `CCN(CC)S(=O)(=O)c1ccc(NC(=O)c2cnc(C)cn2)cc1`: the inhibition was -1.77% (inactive).

Take `Cc1ccc(C(=O)NNC2=Nc3cc([N+](=O)[O-])ccc3OC2)cc1`: the inhibition is 5.16% (inactive). With `CCOc1ccc2ccccc2c1/C=N/NC(=O)c1c(C)cc(C)[nH]c1=O` the figure was 23.8% (inactive).
